Bioassay records (PubChem BioAssay)
MbtI inh: blocks the Mycobacterium tuberculosis siderophore enzyme MbtI; P9WFX0; purified MbtI enzyme, fluorescence intensity read-out; inhibition, % (concentration not given with the values); 0.89% of 100,000 active; in the data active means inhibition mostly above about 56%, no sharp cut-off; inactive means mostly below about 77%
Target sequence (P9WFX0 whole entry, looked up): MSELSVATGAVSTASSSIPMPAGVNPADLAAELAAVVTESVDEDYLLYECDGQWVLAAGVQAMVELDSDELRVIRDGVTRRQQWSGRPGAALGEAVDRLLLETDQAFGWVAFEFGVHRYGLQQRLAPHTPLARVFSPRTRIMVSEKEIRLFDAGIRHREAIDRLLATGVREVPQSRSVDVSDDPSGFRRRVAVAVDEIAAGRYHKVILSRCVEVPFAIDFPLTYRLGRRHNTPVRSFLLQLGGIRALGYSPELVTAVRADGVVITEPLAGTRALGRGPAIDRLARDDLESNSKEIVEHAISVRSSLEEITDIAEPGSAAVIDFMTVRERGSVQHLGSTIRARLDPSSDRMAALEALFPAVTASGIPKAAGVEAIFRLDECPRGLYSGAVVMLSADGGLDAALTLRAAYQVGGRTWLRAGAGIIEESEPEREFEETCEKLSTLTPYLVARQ
AID504770: E. coli YBA685 growth inhibition, screen for V. cholerae RctB inhibitors; E. coli YBA685 rctB-dependent plasmid, OD600 growth, 3 h; stronger effect = lower value; AID 504770; 0.27% of 130,000 active; z-score (concentration not given with the values); in the data active means z-score below about -2, passing the limit was not always enough
PV pol inh: poliovirus RNA polymerase inhibition; P03300; poliovirus polymerase elongation, fluorescence polarization; stronger effect = lower value; % elongation, % (compound at 16.7 µg/mL); 0.66% of 150,000 active; in the data active means % elongation below about 90%
MenB inh: Mtb MenB enzyme inhibition; P9WNP5; inhibition, % (concentration not given with the values); 0.43% of 100,000 active; MenB enzyme assay, absorbance read-out; AID 540299; in the data active means inhibition above about 21%, passing the limit was not always enough
Active calls of the source: *; i = inactive; x = no result given. Rows were chosen to be rich in hits. Some 1.4% of all compounds tested hit in one or more screens of this group.

SMILES	MbtI inh	AID504770	PV pol inh	MenB inh
O=C(CSc1cccc[n+]1[O-])c1cccs1	98*	-0.65	100	x
CSc1[nH]c(=O)[nH]c(=O)c1C#N	0	0.2	101	-11
Cc1cc(C)n(C(C)CNC(=O)c2ccccc2)n1 (configuration not stated)	-9	-0.85	104	-48
Cc1ccc(N2NC(=O)CC2=O)cc1C	x	-0.45	92	13
CCCC(=O)Nc1ncnc2c1ncn2C1O[C@H]2COP(=O)(O)O[C@@H]2[C@@H]1OC(=O)CCC (some centres not stated)	4	x	101	10
CC(C)C(NC(=O)c1ccccc1)C(=O)O (configuration not stated)	-7	-0.65	100	-19
Cn1c(CNC2CCCCC2)nc2ccccc21	x	-1.8	x	x
CCOC(=O)c1nnn(-c2nonc2-n2cccc2)c1C	-12	-0.85	101	-16
Cc1ccc(-c2ccnc(-c3ccc(O)cc3)n2)cc1	x	2	x	x
O=C1COc2ccc(C(=O)CSC(=S)N3CCCC3)cc2N1	89	2.3	81*	-49
CCN(CC)c1nc2n(c(=S)n1)CCS2	-2	0.9	102	30*
C=C(C)CSc1n[nH]c(=S)s1	100	-0.25	96	4
COc1ccc(CC(=O)Nc2sc3c(c2C(=O)Nc2ccc(C)cc2)CCCCC3)cc1	x	x	89*	x
NS(=O)(=O)c1ccc(-n2cccc2C=C2C(=O)NC(=S)NC2=O)cc1	97*	-0.5	100	-6
COc1ccc(S(=O)(=O)Nc2c(F)cc(F)cc2Br)cc1OC	x	0.65	x	x
O=C(O)c1cc2ccccc2nc1Cl	17	-0.4	76*	-6
Cc1ccc(CC(=O)Nc2ccc3c(c2)N(C)C(=O)c2ccccc2S3)cc1	x	x	70*	x
Cc1ccc(OCC(=O)Nc2ccc(O)c(C(=O)O)c2)cc1	-116	-0.45	102	-23
O=C(O)c1nccnc1C(=O)Nc1ccc(N2CCOCC2)cc1	5	1.5	101	-10
CCc1ccc(C(=O)NCc2ccc3c(c2)OCO3)cc1	-14	0.05	103	1
COc1ccc(/C=C2\SC(=O)N(c3c(C)n(C)n(-c4ccccc4)c3=O)C2=O)cc1OC	87*	0.1	81*	-32
CCOC(=O)c1cnc2ccc(OCC)cc2c1NCCCN1CCOCC1	x	-0.2	89*	2
S=c1[nH]nc(SCc2ccccc2)s1	87*	-0.3	98	-12
O=C(c1ccc2nc(/C=C(\O)c3ccc(Cl)cc3)c(=O)[nH]c2c1)N1CCOCC1	-5	0	96	-22
CCN1CCN(CCCNC(=O)c2cc3cc4ccc(Cl)cc4nc3o2)CC1	82	-2.3*	102	-14
SMILES	MbtI inh	AID504770	PV pol inh	MenB inh
C1CCN(c2nc(N3CCCC3)nc(N3CCNCC3)n2)C1	-22	0.1	100	33*
O=C1CSCC(=O)N1c1cccnc1	-12	-1	84*	3
S=C(NCc1ccc2c(c1)OCO2)N(Cc1ccco1)Cc1cccs1	60*	0.85	88*	-39
Cc1ccc(-c2nc(I)ccc2O)cc1	i	1.2	99	39*
Cc1cc(C)n(CCCO)c(=O)c1C#N	89	-2.9*	102	-27
CCN1CCN(C(c2cccnc2)c2ccc3cccnc3c2O)CC1 (configuration not stated)	89*	1.2	87*	-45
CCN(Cc1ccncc1)Cn1c(=S)oc2ccccc21	75*	0.75	102	-7
CCOC(=O)/C=C1\SCC(=O)N1CCOc1ccccc1C#N	-5	1.3	132	2
O=C(Nc1cc(C(F)(F)F)cc(C(F)(F)F)c1)C(=S)N1CCCCC1	x	0.9	76*	1
COc1ccc2oc(C(=O)OCC(=O)Nc3cccnc3Cl)c(C)c2c1	10	-0.85	x	-15
CN(CCC(N)=O)Cc1ccccc1	-2	-0.45	101	38*
C1CNCC(CN2CCCC2)C1 (configuration not stated)	-2	0.65	103	46*
O=C(O)c1ccccc1-c1c2cc(Br)c(=O)cc-2oc2[c]([Hg])c(O)c(Br)cc12	104*	0.05	70	-2
O=C(Oc1cc(Cl)cc(Cl)c1)c1ccno1	x	-2.5*	x	x
CCCNC(=O)Nc1cn(CC(C)C)c(=O)c2ccccc12	120	-0.9	16*	1
O=C(Cn1cnc2ccccc2c1=O)OCC(=O)c1c[nH]c2ccccc12	-6	-0.85	x	-3
C=CCn1c(=O)[nH]c2nc3cc(N=CN(C)C)c(C)cc3nc2c1=O	-4	-0.3	88	-21
COc1ccc(CC(CN)c2ccccc2)cc1 (configuration not stated)	1	1.1	102	36*
O=C(CSc1cc(Cl)ccc1Cl)OCC(=O)c1ccccc1	2	-0.05	99	x
O=C(NCCc1ccc(Cl)cc1)C1CCC(=O)N1C1CCCCC1 (configuration not stated)	-8	-0.7	102	-31
CC(C)c1ccc(NC(=S)Sc2ccc(F)cc2F)cc1	65*	-0.85	97	-12
O=C(O)CSc1nc2cc(Cl)ccc2n1Cc1ccccc1	8	-0.1	101	x
COc1ccc(NC(=O)CSc2nc3c(oc4ccccc43)c(=O)n2C)cc1OC	5	1.3	102	-5
COc1cc(Cc2cnc(N)nc2N)cc(OC)c1OC	-5	-3.1*	100	-12
COc1ccc(CCN2C(=O)CC(=O)NC2=S)cc1OC	27	-0.35	100	-121
SMILES	MbtI inh	AID504770	PV pol inh	MenB inh
C=CCN1C(=O)/C(=C\c2ccc(N(CC)CC)cc2)C(=O)NC1=S	79*	0.2	100	-35
CC1=C(C)NC(=S)SC1	97*	1.6	99	-20
O=C1c2ccccc2C(=O)N1CCc1nn2c(-c3cccnc3)nnc2s1	87*	-0.4	100	9
Cc1ccc(C=C2C(=O)NC(=O)NC2=O)cc1	22	-4.7*	99	-54
O=C(NC(=S)Nc1ccccc1O)C1CCCCC1	-3	1.5	104	-28
Fc1ccc2nc(NCc3ccccc3)sc2c1	61	-0.6	84*	-2
N#Cc1c(N)c(C#N)c(-c2ccccc2)c2c1CCCC2	x	1.4	108	-7
CCN1C(=O)N(c2ccccc2)P(=S)(N2CCCC2)c2cc3c(cc21)OCCO3 (configuration not stated)	90*	-0.25	87*	-18
CN(Cc1cccc(Cl)c1)C1CCN(C(=O)NCc2ccccc2)CC1	4	-0.9	100	12
CC1Cc2cc(C(=O)CSc3nnc(Cc4cccs4)n3C)ccc2N1S(C)(=O)=O (configuration not stated)	16	3	96	-25
O=C1OC2(O)c3ccccc3C(=O)N2c2ccccc21 (configuration not stated)	6	0.6	104	-4
Cc1sc(NC(=O)C(C)Oc2ccc(Cl)cc2Cl)c(C(N)=O)c1C (configuration not stated)	x	1.5	75*	-23
CCc1nc(SCc2ccccc2)[nH]c(=O)c1C	83*	-0.3	102	0
CCN1CCCC1CNc1ncnc2c1cnn2-c1ccc(C)cc1 (configuration not stated)	118	-1.1	101	-22
O=C1CC(c2ccccc2)C(=O)N1Cc1ccc(Cl)cc1 (configuration not stated)	-35	1.4	101	-22
